Several values for one entry are separate records, joined by “and”; a condition that tells them apart may be missing. Equal entries are not always repeated. Results filed as inconclusive are left out. Entries that show only a call come without a potency. Activity calls are given as the source filed them. Unless noted, calls come from the whole dose curve; as a rule, active = well fitted inhibition curve with a large enough effect; inconclusive = small, poorly fitted or top-dose-only effect; inactive = flat fitted curve, though single readings scatter.
Target: Ubiquitin carboxyl-terminal hydrolase 1 (Homo sapiens) (UniProt O94782)
Assay: Inhibitors of USP1/UAF1: Pilot qHTS (AID 504865); note: nearly all actives have a fitted effect of over 35% in size; note: potency is the fitted concentration of half-maximal effect
Details: purified USP1/UAF1, Ub-rhodamine cleavage fluorescence; series mostly up to 54.9 µM
In short: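 Kinetic fluorescence assay: 1nM USP1/UAF1, 15 min compound preincubation, then 150nM Ub-Rho; 480/540 nm.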

Ubiquitin carboxyl-terminal hydrolase 1 (Homo sapiens), sequence (O94782 whole entry, looked up): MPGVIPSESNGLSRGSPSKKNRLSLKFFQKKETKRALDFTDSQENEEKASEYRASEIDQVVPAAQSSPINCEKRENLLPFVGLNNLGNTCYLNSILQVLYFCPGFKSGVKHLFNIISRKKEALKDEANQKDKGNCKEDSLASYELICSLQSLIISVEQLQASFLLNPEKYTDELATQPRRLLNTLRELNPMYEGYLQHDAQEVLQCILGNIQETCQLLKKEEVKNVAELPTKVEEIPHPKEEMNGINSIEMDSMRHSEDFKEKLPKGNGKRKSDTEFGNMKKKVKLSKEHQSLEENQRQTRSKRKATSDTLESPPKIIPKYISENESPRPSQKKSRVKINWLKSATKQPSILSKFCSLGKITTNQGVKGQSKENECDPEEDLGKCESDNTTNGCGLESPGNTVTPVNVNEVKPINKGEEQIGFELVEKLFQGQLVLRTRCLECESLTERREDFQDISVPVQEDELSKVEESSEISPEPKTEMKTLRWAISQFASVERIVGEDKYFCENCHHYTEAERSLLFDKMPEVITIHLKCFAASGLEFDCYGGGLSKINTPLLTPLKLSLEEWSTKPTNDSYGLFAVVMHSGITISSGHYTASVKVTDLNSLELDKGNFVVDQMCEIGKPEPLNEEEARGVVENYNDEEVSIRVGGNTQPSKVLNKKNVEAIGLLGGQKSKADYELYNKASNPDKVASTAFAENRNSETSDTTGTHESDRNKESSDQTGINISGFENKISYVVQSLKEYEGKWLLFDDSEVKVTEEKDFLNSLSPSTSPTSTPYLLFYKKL

Row | Structure (SMILES) | Potency
1 | COc1ccccc1CNc1cc(-c2cccc(C#N)c2)ncn1 | inactive
2 | C#C[C@]1(O)CCC2C3CCC4=C(CCC(=O)C4)C3CC[C@@]21C (stereo not given in full) | inactive
3 | CC(C)N1CCN(c2ccc(OC[C@@H]3CO[C@@](Cn4cncn4)(c4ccc(Cl)cc4Cl)O3)cc2)CC1 | inactive
4 | CC1(C)SC2C(NC(=O)Cc3ccccc3)C(=O)N2C1C(=O)O (stereo not given) | inactive
5 | Cc1nc2cnc(N3CCN(C)CC3)nc2n(C[C@H]2CCCO2)c1=O | inactive
6 | COS(C)(=O)=O | inactive
7 | FC(F)(F)c1ccccc1-c1ccc2ncnc(N3CCOCC3)c2c1 | inactive
8 | CC12CC[C@@H]3c4ccc(OS(=O)(=O)O)cc4CC[C@H]3C1CCC2=O (stereo not given in full) | inactive
9 | O=c1ccc2ccc(O)cc2o1 | inactive
10 | COc1ccccc1-c1ccc2ncnc(NCCN3CCOCC3)c2c1 | inactive
11 | FC(F)(F)c1ccccc1-c1ccc2ncnc(NCc3cccs3)c2c1 | inactive
12 | C[C@@H]1CCC[C@H](C)N1NC(=O)c1ccc(Cl)c(S(N)(=O)=O)c1 | inactive
13 | COc1cccc(Cn2c(=O)c(C)nc3cnc(Nc4cccc(OC)c4)nc32)c1 | inactive
14 | CN1C(CC(=O)c2ccccc2)CCCC1CC(O)c1ccccc1 (stereo not given) | inactive
15 | COc1ccc2ccc(=O)oc2c1 | inactive
16 | Cc1cnc(CNc2ncnc3ccc(-c4ccccc4C(F)(F)F)cc23)cn1 | inactive
17 | O=C(Cc1cccs1)NC1C(=O)N2C(C(=O)[O-])=C(C[n+]3ccccc3)CSC12 (stereo not given) | 79.4 µM (active)
18 | CN1CCN(c2ccnc(-c3ccc(N(C)C)cc3)n2)CC1 | inactive

Target: DNA dC->dU-editing enzyme APOBEC-3G (Homo sapiens) (UniProt Q9HC16)
Assay: qHTS for inhibitors of Vif-A3G interactions: Validation (AID 588379)
Details: Vif-A3G protein interaction assay; series mostly up to 46.1 µM
In short: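 Yellow fluorescence (Ex 488, Em 500-530) of Vif-coexpressing HeLa A3G-eYFP cells, scanned by Acumen cytometer, reports blocked A3G degradation. Cells plated at 700/well overnight at 37 deg C before compound addition, then a further overnight compound incubation at 37 deg C.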

DNA dC->dU-editing enzyme APOBEC-3G (Homo sapiens), sequence (Q9HC16 whole entry, looked up): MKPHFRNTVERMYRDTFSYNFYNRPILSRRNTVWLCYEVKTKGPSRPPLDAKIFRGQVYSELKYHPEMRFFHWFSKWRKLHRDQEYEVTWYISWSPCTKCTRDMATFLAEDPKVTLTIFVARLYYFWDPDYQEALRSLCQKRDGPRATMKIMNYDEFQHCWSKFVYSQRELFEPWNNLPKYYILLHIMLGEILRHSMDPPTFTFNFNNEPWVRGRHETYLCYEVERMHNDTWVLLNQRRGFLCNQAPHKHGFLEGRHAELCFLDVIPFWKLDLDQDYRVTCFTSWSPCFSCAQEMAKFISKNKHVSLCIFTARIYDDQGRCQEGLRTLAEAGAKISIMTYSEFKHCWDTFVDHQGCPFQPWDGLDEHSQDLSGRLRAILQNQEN

Row | Structure (SMILES) | outcome
19 | C=C(C)[C@H]1CC=C(C)C(=O)C1 | inactive
20 | C=CC(C)(O)CCC=C(C)C (stereo not given) | inactive
21 | O=C(/C=C/c1ccc(O)c(O)c1)OC(Cc1ccc(O)c(O)c1)C(=O)O (stereo not given) | inactive

Target: Glucocorticoid receptor (Homo sapiens) (UniProt P04150)
Assay: qHTS assay for small molecule agonists of glucocorticoid receptor signaling (AID 588532; active = well fitted curve in the direction sought with a large enough effect in the signal ratio, with a control signal flat; the % refers to the signal ratio)
Details: HeLa MMTV-bla, beta-lactamase ratio, agonist, 18 h; hits give high values; percent of dexamethasone control, DMSO zero
In short: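 MMTV-bla HeLa, beta-lactamase reporter; medium with 1% charcoal/dextran-stripped FBS; cpds up to 92 uM, 18 h, 37 C; CCF4 readout 460/530 nm; Hill fit → EC50, efficacy vs 0.1 uM dexamethasone = 100%.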

Glucocorticoid receptor (Homo sapiens), sequence (P04150 whole entry, looked up): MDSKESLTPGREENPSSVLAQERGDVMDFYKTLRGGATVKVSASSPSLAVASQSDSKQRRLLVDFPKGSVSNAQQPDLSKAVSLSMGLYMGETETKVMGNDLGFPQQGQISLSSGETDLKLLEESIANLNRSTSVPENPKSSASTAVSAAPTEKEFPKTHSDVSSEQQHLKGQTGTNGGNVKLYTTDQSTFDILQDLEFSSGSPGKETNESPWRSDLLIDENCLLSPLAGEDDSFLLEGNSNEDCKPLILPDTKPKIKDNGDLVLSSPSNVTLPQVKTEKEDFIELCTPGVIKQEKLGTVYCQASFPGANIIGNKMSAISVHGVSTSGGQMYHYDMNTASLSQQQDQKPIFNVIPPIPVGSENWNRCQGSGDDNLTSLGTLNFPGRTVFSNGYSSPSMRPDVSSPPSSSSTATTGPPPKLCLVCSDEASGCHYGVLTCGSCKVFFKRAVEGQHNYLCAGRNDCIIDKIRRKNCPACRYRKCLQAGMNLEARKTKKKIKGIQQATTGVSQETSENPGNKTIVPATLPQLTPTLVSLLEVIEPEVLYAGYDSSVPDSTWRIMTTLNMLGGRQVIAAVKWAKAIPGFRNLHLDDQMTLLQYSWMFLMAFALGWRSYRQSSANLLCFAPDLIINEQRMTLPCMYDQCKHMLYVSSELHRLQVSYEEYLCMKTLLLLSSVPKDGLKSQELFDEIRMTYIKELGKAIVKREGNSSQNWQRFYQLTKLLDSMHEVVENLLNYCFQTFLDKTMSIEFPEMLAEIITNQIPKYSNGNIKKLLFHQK

Row | Structure (SMILES) | activation
22 | C=C(C)[C@H]1CC=C(C)C(=O)C1 | -5.14% (inactive) and -7.53% (inactive)
23 | C=CC(C)(O)CCC=C(C)C (stereo not given) | -2.85% (inactive) and -11.4% (inactive)
24 | COS(C)(=O)=O | -1.66% (inactive)

Target: Glucocorticoid receptor (Homo sapiens) (UniProt P04150)
Assay: qHTS assay for small molecule antagonists of glucocorticoid receptor signaling (AID 588533; active = well fitted inhibition curve with a large enough effect in the signal ratio, with a control signal flat, not every such curve was filed as active; the % refers to the signal ratio)
Details: HeLa MMTV-bla, GRE beta-lactamase ratio, antagonist mode, 18 h; series mostly up to 76.8 µM
Text: NIH Chemical Genomics Center [NCGC] U.S. Environmental Protection Agency [EPA] National Institutes of Environmental Health Sciences [NIEHS] National Toxicology Program [NTP] NCGC Assay Overview The Glucocorticoid receptor (GR), a nuclear receptor subfamily member and its natural ligands includes […] etc. The GR is a validated drug target for inflammation. GR ligands such as dexamethasone are clinically available as anti-inflammatory drugs. Glucocorticoids implicate a role in carbohydrate, protein and lipid metabolisms and programmed cell death. They are also a component of many chemotherapy regimens for the treatment of leukemias, lymphomas, and myelomas because of their role in the induction of apoptosis.
NCGC Assay Protocol Summary Using a beta-lactamase reporter-gene under control of glucocorticoid response element (GRE), a cell-based assay [CellSensor MMTV-bla HeLa cell line assay developed by Invitrogen] was used to measure GR ligands signaling. CellSensor MMTV-bla HeLa cells were used with assay medium containing 1% charcoal/dextran treated FBS, 0.1 mM NEAA, 1 mM sodium pyruvate and 25mM HEPES. The assay was performed in clear bottom black Greiner 1536-well plates. Library compounds were measured for their ability to inhibit the reporter gene activity. Compounds were screened in a titration series in 1536-well format. […] Data was normalized relative to Dexamethasone control (2 nM, 100%), and DMSO only wells (basal, 0%). Concentration-response titration points for each compound were fitted to the Hill equation yielding concentrations of half-maximal inhibition (IC50) and maximal response (efficacy) values. qHTS protocol for GR beta-lactamase assay in antagonist mode [Step] [Parameter] [Value] [Description] 1. Reagent; 5 uL; 1500 cells/well 2. Incubation; 37 C for 3-5 hrs 3. Compounds; 23 nL; 0.59 nM to 92 uM 4. […] Agonist (Stimulator); 1uL; Dexamethasone at 2 nM (final) concentration 6. Incubation; 37 C for 18 hrs 7. Detection reagent; 1 uL of CCF4-dye 8. Incubation; RT for 2 hrs 9. Detection; Fluorescence; Envision plate reader

Row | Structure (SMILES) | outcome
25 | C=C(C)[C@H]1CC=C(C)C(=O)C1 | inactive
26 | C=CC(C)(O)CCC=C(C)C (stereo not given) | inactive
27 | COS(C)(=O)=O | inactive

Target: Peroxisome proliferator-activated receptor gamma (Homo sapiens) (UniProt P37231)
Assay: qHTS assay for small molecule agonists of peroxisome proliferator-activated receptor gamma signaling (AID 588536; active = well fitted curve in the direction sought with a large enough effect in the signal ratio, with a control signal flat, not every such curve was filed as active; the % refers to the signal ratio)
Details: HEK293 PPARg-UAS-bla, beta-lactamase ratio, 16 h, percent of rosiglitazone response, DMSO as zero; series mostly up to 76.7 µM
In short: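 Compound treatment: 16 h, 37 C, HEK293 GeneBLAzer cells. Detection: CCF4, 2 h RT. Values: Hill-fit EC50, efficacy as % of 2 uM rosiglitazone.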

Peroxisome proliferator-activated receptor gamma (Homo sapiens), sequence (P37231 whole entry, looked up): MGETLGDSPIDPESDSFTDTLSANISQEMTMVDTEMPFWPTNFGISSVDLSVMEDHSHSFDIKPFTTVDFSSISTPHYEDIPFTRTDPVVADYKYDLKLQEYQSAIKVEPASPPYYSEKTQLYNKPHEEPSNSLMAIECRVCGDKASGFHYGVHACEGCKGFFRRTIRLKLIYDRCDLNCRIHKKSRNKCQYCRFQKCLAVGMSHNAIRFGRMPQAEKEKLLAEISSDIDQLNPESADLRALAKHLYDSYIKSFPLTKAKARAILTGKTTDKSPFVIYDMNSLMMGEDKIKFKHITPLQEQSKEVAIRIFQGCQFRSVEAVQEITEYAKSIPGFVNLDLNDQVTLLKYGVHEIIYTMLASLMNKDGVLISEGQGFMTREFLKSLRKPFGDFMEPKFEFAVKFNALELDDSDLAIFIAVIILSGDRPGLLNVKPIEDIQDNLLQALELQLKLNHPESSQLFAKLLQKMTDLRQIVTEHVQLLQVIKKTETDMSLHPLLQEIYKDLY

Row | Structure (SMILES) | outcome
28 | C=C(C)[C@H]1CC=C(C)C(=O)C1 | inactive
29 | C=CC(C)(O)CCC=C(C)C (stereo not given) | inactive
30 | COS(C)(=O)=O | inactive

From PubChem BioAssay (NCATS)
